Source: PubChem BioAssay (NCI)
Where “and” joins values, the source holds several entries; their conditions need not be identical. Equal values may be shown once. This is part of a sample that, as a whole, favours compounds with a hit. Of some 83,000 tested, about 20% had one in any assay.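 Results are percent growth after 48 hours of single-concentration exposure. 100 means growth as in untreated cells, lower positive values show inhibition; negative values down to -100 show cell death.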 Some structures have more than one record in an assay (separate samples or runs), and their calls can disagree. Calls of active or inactive are those of the source. The calls were made as follows: active = growth percent below 10; inactive = the rest.

Key:
Assay in all cases: NCI-60 one-dose screen, 48 h (100 = growth as untreated, 0 = no growth, -100 = all killed)
Conditions in all cases: 10 µM unless noted
[1] = tested on: T-47D breast
[2] = tested on: BT-549 breast
[3] = tested on: MDA-MB-435 melanoma
[4] = tested on: SW-620 colon
[5] = tested on: MCF7 breast
[6] = tested on: HCT-116 colon
[7] = tested on: HCC-2998 colon
[8] = tested on: KM12 colon

Compound | growth [1] | growth [2] | growth [3] | growth [4] | growth [5] | growth [6] | growth [7] | growth [8]
O=[N+]([O-])c1ccccc1N(S(=O)(=O)c1ccccc1)S(=O)(=O)c1ccccc1 | 105% (inactive) and 92.7% (inactive) | 106% (inactive) | 100% (inactive) and 98.1% (inactive) | 102% (inactive) and 97.3% (inactive) | 127% (inactive) | 110% (inactive) and 91.4% (inactive) | 101% (inactive) and 106% (inactive) | 96.1% (inactive) and 92% (inactive)
N#CCCOc1ccccc1 | 96.5% (inactive) | 88.2% (inactive) | 96.4% (inactive) | 106% (inactive) | 94.1% (inactive) | 106% (inactive) | 110% (inactive) | 106% (inactive)
O=C(O)CCCCc1ccc([N+](=O)[O-])cc1 | 102% (inactive) and 107% (inactive) | 100% (inactive) | 111% (inactive) and 113% (inactive) | 96.4% (inactive) and 116% (inactive) | 92.4% (inactive) and 98.2% (inactive) | 103% (inactive) and 102% (inactive) | 106% (inactive) and 94.9% (inactive) | 91.1% (inactive) and 108% (inactive)
COc1cc(-c2nccc3cc4c(cc23)OCO4)cc(OC)c1OC | 27.6% (inactive) and 31.9% (inactive) | 56.8% (inactive) | -14.5% (active) and -22.9% (active) | 16.7% (inactive) and 17.5% (inactive) | 20.9% (inactive) and 16.7% (inactive) | 18.7% (inactive) and 25.3% (inactive) | 59.8% (inactive) and 48.4% (inactive) | 32.3% (inactive) and 25% (inactive)
N=C1N=C(N)CS1 | 108% (inactive) | 120% (inactive) | 106% (inactive) | 102% (inactive) | 96.8% (inactive) | 107% (inactive) | 110% (inactive) | 107% (inactive)
COc1cc2nc(N3CCC[C@@H](NC(=O)C4COc5ccccc5O4)C3)nc(N)c2cc1OC (stereo partly drawn) | 92.2% (inactive) and 90.3% (inactive) | 107% (inactive) and 113% (inactive) | 96.9% (inactive) and 99.5% (inactive) | 100% (inactive) and 107% (inactive) | 100% (inactive) and 98.9% (inactive) | 95.9% (inactive) and 95.2% (inactive) | 104% (inactive) and 98.3% (inactive) | 104% (inactive) and 103% (inactive)
Cc1cc(N=Nc2ccc(C)c(N=Nc3cc(C)c(N)cc3N)c2)c(N)cc1N | 77.5% (inactive) and 82.6% (inactive) | 94.2% (inactive) | 100% (inactive) and 12% (inactive) | 94.8% (inactive) and 48.4% (inactive) | 66.9% (inactive) and 19.4% (inactive) | 84.3% (inactive) and 58.3% (inactive) | 105% (inactive) and 91% (inactive) | 90.6% (inactive) and 39.6% (inactive)
O=S1(=O)CC(Br)C(Br)C1 (stereo not drawn) | 34.5% (inactive) and 63% (inactive) | 77.7% (inactive) and 82.9% (inactive) | 80.5% (inactive) and 95.1% (inactive) | 32.1% (inactive) and 29.8% (inactive) | 56.9% (inactive) and 63.7% (inactive) | 18.2% (inactive) and 66.8% (inactive) | 102% (inactive) and 117% (inactive) | 105% (inactive) and 116% (inactive)
CCN(CC)CCNc1ccc(C)c2sc3ccccc3c(=O)c12 (tested in a mixture with another compound) | 41% (inactive) and 31.5% (inactive) | 46.4% (inactive) and 79.4% (inactive) | 23.9% (inactive) and 28.2% (inactive) | 24% (inactive) and 20.5% (inactive) | 12.2% (inactive) and 5.61% (active) | 19.4% (inactive) and 19.9% (inactive) | 24.6% (inactive) and 20.5% (inactive) | 32.9% (inactive) and 23.9% (inactive)
COc1ccc(Cn2c(NCCN=C(N)N)nc(=O)n(Cc3ccc(F)cc3)c2=O)cc1 | 91.4% (inactive) and 87.7% (inactive) | 86.9% (inactive) and 70.2% (inactive) | 100% (inactive) and 109% (inactive) | 101% (inactive) and 95.1% (inactive) | 93.3% (inactive) and 93% (inactive) | 88.7% (inactive) and 98.3% (inactive) | 104% (inactive) and 102% (inactive) | 114% (inactive) and 106% (inactive)
Nc1ccccc1SC1CC(=O)N(c2cccc3ccccc23)C1=O (stereo not drawn) | 90.4% (inactive) | 102% (inactive) | 88.7% (inactive) | 94.4% (inactive) | 88.2% (inactive) | 89.4% (inactive) | 100% (inactive) | 101% (inactive)
CN(C)c1ccc(C(Cc2ccc3ccccc3n2)Cc2ccc3ccccc3n2)cc1 | 34.7% (inactive) and 74.4% (inactive) | -3.35% (active) and 93.1% (inactive) | 32.7% (inactive) and 87.1% (inactive) | 48.1% (inactive) and 79.3% (inactive) | 40.8% (inactive) and 68% (inactive) | 15.4% (inactive) and 51.6% (inactive) | 35% (inactive) and 91.1% (inactive) | 42.1% (inactive) and 81% (inactive)
Cc1cc(O)c(C(C)C)cc1N | 16.1% (inactive) and 71.8% (inactive) | 109% (inactive) and 98.1% (inactive) | 117% (inactive) and 98.9% (inactive) | 109% (inactive) and 102% (inactive) | 94.3% (inactive) and 92.7% (inactive) | 87.2% (inactive) and 104% (inactive) | 105% (inactive) and 94.2% (inactive) | 110% (inactive) and 114% (inactive)
COC(=O)c1nc(N)nc(C(=O)OC)c1C(=O)c1ccc(OC)cc1 | 101% (inactive) and 35.5% (inactive) | 144% (inactive) and 77.1% (inactive) | 104% (inactive) and 66.8% (inactive) | 113% (inactive) and 61.9% (inactive) | 96% (inactive) and 41.9% (inactive) | 108% (inactive) and 38.1% (inactive) | 108% (inactive) and 79.3% (inactive) | 107% (inactive) and 53.7% (inactive)
CC1=C[C@H]2c3c(c(O)c(O)c4oc5cc(O)cc(O)c5c(=O)c34)[C@H](c3cc(O)c(O)c4oc5cc(O)cc(O)c5c(=O)c34)[C@H]2C(C)(C)C1 | -1.57% (active) | 7.04% (active) and -11.3% (active) | -69.8% (active) and -76.7% (active) | -37.8% (active) and -80.9% (active) | -19.7% (active) and -76.5% (active) | -61.9% (active) and -52.5% (active) | 14.3% (inactive) and -61% (active) | -27% (active) and -71.5% (active)
Cc1ccc(NCSc2ccc(Cl)cc2)cc1 | 74.3% (inactive) and 62.4% (inactive) | 44.9% (inactive) and 66% (inactive) | 63.8% (inactive) and 65.7% (inactive) | 86.2% (inactive) and 96.6% (inactive) | 86.9% (inactive) and 80.7% (inactive) | 85% (inactive) and 91% (inactive) | 92.4% (inactive) and 94.9% (inactive) | 61.4% (inactive) and 66.5% (inactive)
